# According to PubChem BioAssay (Tox21):
# Records with an inconclusive call do not appear. A call without a number means that no potency is given here. A number with no mark means an inactive call. The source made the active and inactive calls. Unless noted, the call rests on the fitted dose curve.
# Experiments:
# [1] = qHTS assay to identify small molecule antagonists of the vitamin D receptor (VDR) signaling pathway - cell viability counter screen (AID 743225; active means well fitted curve in the direction sought with a large enough effect in the repeat runs; an effect the other way counts as inactive or inconclusive; further: nearly all actives have a fitted effect of over 50% in size)
# Summary of the method: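 Viability counter screen run in the same wells as the beta-lactamase reporter assay: HEK 293T VDR-UAS-bla cells, 16 h compound exposure at 37C with 3 nM (final) 1-alpha,25-dihydroxyvitamin D3. CellTiter-Glo luminescence, 30 min, room temperature.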
# [2] = qHTS assay to identify small molecule agonists of the NFkB signaling pathway - cell viability counter screen (AID 1159515); further: series mostly up to about 61 µM; nearly all actives have a fitted effect of over 55% in size
# Summary of the method: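 NFkB-bla ME-180 cells, 2,000/well, were plated overnight at 37 C, 5% CO2, then exposed to compounds in DMSO for 5 hr. After the bla FRET read, CellTiter-Glo was added to the same wells; luminescence was read after 30 min at room temperature.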
# [3] = qHTS assay to identify small molecule agonists of the endoplasmic reticulum stress response signaling pathway (AID 1159516; active means well fitted activation curve with a large enough effect in the signal ratio in the repeat runs, not every such curve was filed as active; the % refers to the signal ratio)
# Summary of the method: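 CellSensor ESRE-bla HeLa cells, carrying a beta-lactamase reporter driven by the ER stress response element, were plated overnight and exposed to compounds for 5 hr at 37 C. Reporter activity was read as FRET substrate fluorescence after 2 hr at room temperature.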
# [4] = qHTS assay to identify small molecule antagonists of the retinoid-related orphan receptor gamma (ROR-gamma) signaling pathway - cell viability counter screen (AID 1159520; active means well fitted curve in the direction sought with a large enough effect in the repeat runs; an effect the other way counts as inactive or inconclusive; further: nearly all actives have a fitted effect of over 50% in size)
# Summary of the method: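 Cytotoxicity was read from cellular ATP (CellTiter-Glo luminescence) after 16 hr at 37 C with 1 uM doxycycline induction. The inducer was added 2 hr after compound transfer to Tet-on ROR gamma CHO cells.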
# [5] = qHTS assay to identify small molecule agonists of the AP-1 signaling pathway (AID 1159526)
# [6] = qHTS assay to identify small molecule agonists of the vitamin D receptor (VDR) signaling pathway - cell viability counter screen (AID 743224; active means well fitted curve in the direction sought with a large enough effect in the repeat runs; an effect the other way counts as inactive or inconclusive; further: nearly all actives have a fitted effect of over 50% in size; further: potency means the concentration at half of the fitted maximal effect; on activity change, negative = cytotoxicity: series mostly up to about 63 µM)
# Summary of the method: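 VDR-bla cells were preincubated 4 h at 37C/5% CO2, then exposed to compounds for 16 h. After the 2 h room-temperature bla FRET read, CellTiter-Glo was added to the same wells and luminescence read after 30 min.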
# [7] = qHTS assay to identify small molecule agonists of the AP-1 signaling pathway - cell viability counter screen (AID 1159525); further: nearly all actives have a fitted effect of over 55% in size
# Summary of the method: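 Luminescent ATP readout (Cell Titer Glo, 30 min RT), normalised to DMSO and tetra n-octyl ammonium bromide controls. Cells were ME-180 AP-1-bla in 0.5% dialyzed FBS Opti-MEM, with a 5 h, 37 °C compound exposure.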
# [8] = molecular target: Retinoic acid receptor RXR-alpha (Homo sapiens) (UniProt P19793); experiment: qHTS assay to identify small molecule agonists of the RXR signaling pathway (AID 1159527); further: nearly all actives have a fitted effect of over 35% in size
# Chain of Retinoic acid receptor RXR-alpha (Homo sapiens) (P19793 whole entry, looked up): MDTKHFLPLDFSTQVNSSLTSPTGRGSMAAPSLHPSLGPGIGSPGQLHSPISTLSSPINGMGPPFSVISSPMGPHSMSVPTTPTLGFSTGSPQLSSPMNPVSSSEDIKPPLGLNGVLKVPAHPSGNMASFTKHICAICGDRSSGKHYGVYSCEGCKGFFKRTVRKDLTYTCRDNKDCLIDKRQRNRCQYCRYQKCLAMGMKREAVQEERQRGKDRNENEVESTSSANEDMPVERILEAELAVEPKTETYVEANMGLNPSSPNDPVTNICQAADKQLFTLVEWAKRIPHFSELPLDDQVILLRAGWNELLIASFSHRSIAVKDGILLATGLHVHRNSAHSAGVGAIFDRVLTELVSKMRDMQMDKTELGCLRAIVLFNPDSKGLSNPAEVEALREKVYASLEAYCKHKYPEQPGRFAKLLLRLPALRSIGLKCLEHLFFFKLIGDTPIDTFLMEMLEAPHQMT
# Summary of the method: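 Agonist mode; 9-cis retinoic acid positive control. HEK 293T UAS-bla reporter cells, 2% charcoal-stripped FBS, 16 hr compound exposure at 37 C/5% CO2. LiveBLAzer B/G FRET substrate 2 hr RT; ex 405, em 460/530 nm.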
# [9] = qHTS assay to identify small molecule agonists of the endoplasmic reticulum stress response signaling pathway - cell viability counter screen (AID 1159517); further: series mostly up to about 61 µM; nearly all actives have a fitted effect of over 50% in size
# Summary of the method: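 Cells, HeLa ESRE-bla; density, 1,500/well; dosing, 5 hr at 37 C, 5% CO2; readout, CellTiter-Glo luminescence after 30 min RT.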
# [10] = molecular target: Nuclear receptor ROR-gamma (Homo sapiens) (UniProt P51449); experiment: qHTS assay to identify small molecule antagonists of the retinoid-related orphan receptor gamma (ROR-gamma) signaling pathway (AID 1159521; active means well fitted curve in the direction sought with a large enough effect in the repeat runs; an effect the other way counts as inactive or inconclusive; further: nearly all actives have a fitted effect of over 50% in size; further: potency means the concentration at half of the fitted maximal effect;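 on activity change, negative = inhibition: CHO cells with doxycycline inducible ROR-gamma driving an RORE luciferase reporter; top concentration of the series differs between compounds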)
# Summary of the method: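 Luminescence readout (ONE-Glo, 30 min RT) after 16 h doxycycline induction; loss of signal scored as antagonism. CHO cells with TET-inducible RORγ and RORE-LUC reporter; compounds added 2 h before 1 uM final doxycycline.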
compound,measurement,setting,value
O=C(O)CC(=O)C(=O)O,Potency,[1],inactive
same,Potency,[2],inactive
same,Potency,[3],inactive
same,Potency,[4],inactive
same,Potency,[5],inactive
C[C@@H](c1ncncc1F)C(O)(Cn1cncn1)c1ccc(F)cc1F (stereo partly specified),Potency,[6],inactive
same,Potency,[1],inactive
same,Potency,[2],inactive
same,Potency,[3],inactive
same,Potency,[4],inactive
same,Potency,[7],inactive
same,Potency,[5],inactive
same,Potency,[8],inactive
NC(N)=NCCC[C@H](N)C(=O)O,"activity change, negative = cytotoxicity",[6],-0.114% [at 5.95 µM]
same,"viability change, negative = cytotoxic",[1],-1.77% [at 6.95 µM]
same,activation,[3],0.874% [at 6.95 µM]
same,"activity change, negative = cytotoxicity",[9],-7.79% [at 6.95 µM]
same,"activity, negative = cytotoxicity",[4],0.0529% [at 8.39 µM]
same,"activity change, negative = inhibition",[10],-5.21% [at 8.39 µM]
same,activation,[5],2.4% [at 6.97 µM]
same,activation,[8],7.8% [at 6.98 µM]
ClCCOCCOCCCl,Potency,[6],inactive
same,Potency,[1],inactive
same,Potency,[2],inactive
same,Potency,[3],inactive
same,Potency,[4],inactive
same,Potency,[7],inactive
same,Potency,[5],inactive
same,Potency,[8],inactive
CC(CC=O)c1ccccc1 (stereo unspecified),Potency,[6],inactive
same,Potency,[1],inactive
same,Potency,[2],inactive
same,Potency,[3],inactive
same,Potency,[4],inactive
same,Potency,[7],inactive
same,Potency,[5],inactive
CCCCC(CC)COC(=O)COc1ccc(Cl)cc1Cl (stereo unspecified),Potency,[6],inactive
same,Potency,[1],inactive
same,Potency,[2],inactive
same,Potency,[3],inactive
same,Potency,[4],inactive
same,Potency,[7],inactive
same,Potency,[5],inactive
same,Potency,[8],inactive
O=C(Nc1ccc(S(=O)(=O)N2CCOCC2)cc1)c1cc(Cl)ccc1NS(=O)(=O)c1ccc(Cl)s1,Potency,[2],inactive
same,Potency,[3],inactive
same,Potency,[4],inactive
same,Potency,[7],inactive
same,Potency,[8],inactive
COc1cc2nc(Cl)nc(N)c2cc1OC,Potency,[6],inactive
same,Potency,[1],inactive
same,Potency,[2],inactive
same,Potency,[3],inactive
same,Potency,[4],inactive
same,Potency,[7],inactive
same,Potency,[5],inactive
same,Potency,[8],inactive
Cc1ccc(C(C)OC(=O)C2(C)CCC(C(=O)O)C2(C)C)cc1 (stereo unspecified),Potency,[6],inactive
same,Potency,[1],inactive
same,Potency,[3],inactive
same,Potency,[9],inactive
same,Potency,[4],inactive
same,Potency,[7],inactive
same,Potency,[5],inactive
CCOC(=O)Cc1cccc2ccccc12,Potency,[6],inactive
same,Potency,[1],inactive
same,Potency,[3],inactive
same,Potency,[4],inactive
same,Potency,[5],inactive
same,Potency,[8],inactive
CC(=O)c1ccc2c(c1)N(CCCN1CCC(CCO)CC1)c1ccccc1S2,Potency,[3],inactive
same,Potency,[9],inactive
same,Potency,[4],inactive
same,Potency,[7],inactive
CN(C)c1ccc(CCO)cc1,Potency,[6],inactive
same,Potency,[1],inactive
same,Potency,[3],inactive
same,Potency,[9],inactive
same,Potency,[4],inactive
same,Potency,[7],inactive
CCCCCCCCCCCC(=O)OC[C@@H](O)[C@H]1OC[C@H](OCCO)[C@H]1OCCO,Potency,[3],inactive
same,Potency,[9],inactive
same,Potency,[4],inactive
same,Potency,[7],inactive
same,Potency,[5],inactive
same,Potency,[8],inactive
CCCCCCCCCOS(=O)(=O)O,Potency,[6],inactive
same,Potency,[1],inactive
same,Potency,[3],inactive
same,Potency,[9],inactive
same,Potency,[4],inactive
same,Potency,[7],inactive
same,Potency,[5],inactive
CCc1c(C(=O)NN2CCCCC2)nn(-c2ccc(Cl)cc2Cl)c1-c1ccc(Br)cc1,Potency,[6],19.5 µM (active)
same,Potency,[1],inactive
same,Potency,[3],inactive
same,Potency,[9],inactive
same,Potency,[10],54.5 µM (active)
same,Potency,[7],inactive
same,Potency,[5],inactive
O=S(c1cc(Cl)cc(Cl)c1O)c1cc(Cl)cc(Cl)c1O,Potency,[1],inactive
same,Potency,[3],inactive
same,Potency,[9],inactive
same,Potency,[4],inactive
same,Potency,[7],inactive
Nc1ccccc1S(=O)(=O)c1ccccc1,Potency,[6],inactive
same,Potency,[1],inactive
same,Potency,[3],inactive
same,Potency,[9],inactive
same,Potency,[4],inactive
same,Potency,[5],inactive
same,Potency,[8],inactive
CC(=O)[O][Al][O]C(C)=O,Potency,[6],inactive
same,Potency,[1],inactive
same,Potency,[3],inactive
same,Potency,[9],inactive
same,Potency,[4],inactive
same,Potency,[7],inactive
same,Potency,[5],inactive
O=P(O)(OCc1ccccc1)OCc1ccccc1,Potency,[6],inactive
same,Potency,[3],inactive
same,Potency,[9],inactive
same,Potency,[4],inactive
same,Potency,[5],inactive
same,Potency,[8],inactive
O=[N+]([O-])c1ccc(NCCO)c(OCCO)c1,Potency,[6],inactive
same,Potency,[1],inactive
same,Potency,[3],inactive
same,Potency,[4],inactive
same,Potency,[7],inactive
same,Potency,[5],inactive
CN1Cc2cc(C(=O)N3CCC(C4CCNCC4)CC3)ccc2NC(CC(=O)O)C1=O (stereo unspecified),Potency,[6],inactive
same,Potency,[1],inactive
same,Potency,[3],inactive
same,Potency,[9],inactive
same,Potency,[4],inactive
same,Potency,[7],inactive
same,Potency,[5],inactive
same,Potency,[8],inactive
Cc1cccc(Nc2ccccc2)c1,Potency,[6],inactive
same,Potency,[1],inactive
same,Potency,[3],inactive
same,Potency,[9],inactive
same,Potency,[4],inactive
same,Potency,[10],inactive
CCCCNc1ccc(C(=O)OCCOCCOCCOCCOCCOCCOCCOCCOCCOC)cc1,Potency,[6],inactive
same,Potency,[1],inactive
same,Potency,[3],inactive
same,Potency,[9],inactive
same,Potency,[4],inactive
same,Potency,[5],inactive
same,Potency,[8],inactive
Cc1ncc(CO)c(C=O)c1O,Potency,[6],inactive
same,Potency,[1],inactive
same,Potency,[3],inactive
same,Potency,[9],inactive
same,Potency,[4],inactive
same,Potency,[7],inactive
same,Potency,[5],inactive
same,Potency,[8],inactive
CC(C)(COC(=O)c1ccccc1)COC(=O)c1ccccc1,Potency,[6],inactive
same,Potency,[1],inactive
same,Potency,[3],inactive
same,Potency,[9],inactive
same,Potency,[4],inactive
same,Potency,[7],inactive
same,Potency,[5],inactive
COc1ccc(S(=O)(=O)N2C(=O)[C@@](c3ccccc3OC)(N3C[C@H](O)C[C@H]3C(=O)N(C)C)c3cc(Cl)ccc32)c(OC)c1,Potency,[1],inactive
same,Potency,[3],inactive
same,Potency,[9],inactive
same,Potency,[4],inactive
same,Potency,[7],inactive
same,Potency,[5],inactive
Nc1cccc(S(=O)(=O)c2cccc(N)c2)c1,Potency,[6],inactive
same,Potency,[1],inactive
same,Potency,[3],inactive
same,Potency,[9],inactive
same,Potency,[4],inactive
same,Potency,[7],inactive
same,Potency,[5],inactive
same,Potency,[8],inactive
CN(C)CCCN1c2ccccc2Sc2ccccc21,Potency,[3],inactive
same,Potency,[9],inactive
same,Potency,[4],inactive
same,Potency,[7],inactive
COc1ccnc(CS(=O)c2nc3ccc(OC(F)F)cc3[nH]2)c1OC (stereo unspecified),Potency,[6],inactive
same,Potency,[1],inactive
same,Potency,[3],inactive
same,Potency,[9],inactive
same,Potency,[4],inactive
same,Potency,[5],inactive
